Drawing on ChEMBL document CHEMBL4513156, “CO-ADD screening of NCPRI (Romania) compounds”, this text covers Inhibition for nine compounds.

Potency and affinity values are given separately.

One may read the Inhibition as the change of the read-out against control, counted positive when it falls.

One assay concerns Klebsiella pneumoniae. The settings on record: Concentration 32 ug.mL-1; ASSAY_TEST Inhibition of Bacterial Growth; detection method Absorption (OD600); MEDIA CAMHB; plate type 384well; NBS; CORNING #3640; time 18 hr.
In a further assay the test system is Candida albicans. The conditions noted are these: 32 ug/mL.
In another assay the test system is Cryptococcus neoformans. The conditions noted are these: Concentration 32 ug.mL-1; ASSAY_TEST Inhibition of Fungal Growth; detection method Resazurin; Absorption (OD600-OD570); plate type 384well; NBS; CORNING #3640. (In general: Resazurin is reduced to fluorescent resorufin, in cell work by metabolically active cells.)

On to `NNC(=O)c1ccncc1` [ISONIAZID], for which the Inhibition with Klebsiella pneumoniae is 18.82%; in the assay with Candida albicans, 0.98%; in the assay with Cryptococcus neoformans it was -55.93%.
Regarding `O=C(N/N=C1/C[C@@H]2[C@H](COC(c3ccccc3)(c3ccccc3)c3ccccc3)C[C@H](COC(c3ccccc3)(c3ccccc3)c3ccccc3)[C@@H]2C1)c1ccncc1`, the Inhibition with Klebsiella pneumoniae is -5.52%; in the assay with Candida albicans it was 2.84%; in the assay with Cryptococcus neoformans, -17.15%.
On the same counts, the results for `O=C(N/N=C1/C[C@@H]2[C@@H](C(=O)O)[C@H]1C[C@H]2Cl)c1ccncc1` are 18.24%, 7.78% and -56.2%.
As for `O=C(NN=C[C@H]1[C@@H]2CCO[C@@H]2C[C@@H]1O)c1ccncc1`, the results for the Inhibition with Klebsiella pneumoniae, in the assay on Candida albicans and with Cryptococcus neoformans were 9.72%, 2.27% and -54.08%, respectively.
On the same counts, the results for `O=C(NNC(=O)[C@@H]1C[C@H](C(=O)O)[C@@H]2CCC[C@@H]21)c1ccncc1` are 17.49%, 2.57% and -51.45%.
On the same counts, the results for `O=C(N/N=C/C[C@@H]1[C@@H](/C=N/NC(=O)c2ccncc2)[C@H](O)C[C@@H]1O)c1ccncc1` are 9.84%, 0.98% and -79.15%.
With `O=C(N/N=C/C[C@@H]1[C@@H](/C=C/[C@@H](O)COc2cccc(Cl)c2)[C@H](O)C[C@@H]1O)c1ccncc1`, the results for the Inhibition with Klebsiella pneumoniae, in the assay with Candida albicans and in the assay on Cryptococcus neoformans were 18.63%, 0.21% and -81.79%, respectively.
Regarding `O=C(NN=CC[C@@H]1[C@@H](/C=C/[C@@H](O)CCc2ccccc2)[C@H](O)C[C@@H]1O)c1ccncc1`, the Inhibition was 16.12% in the assay on Klebsiella pneumoniae, -1.24% with Candida albicans and -90.23% in the assay on Cryptococcus neoformans.
Take `O=C(N/N=C1\C[C@@H]2[C@@H](CO)[C@H]1C[C@H]2Cl)c1ccncc1`: the Inhibition in the assay with Klebsiella pneumoniae is 21.63%; with Candida albicans, -0.38%; in the assay with Cryptococcus neoformans, -60.68%.
